{"source": "PubChem BioAssay (NCI)", "note": "About 83,000 compounds went through this panel and 20% of them were active in at least one assay; those are over-represented in the sample as a whole.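 Negative percent growth values reflect cell death: -40 means 40% of the cells present at the start died, and -100 means all died.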 A number with no mark means an inactive call. The source made the active and inactive calls. How the source made its calls: active means growth percent below 10; inactive means the rest.", "data": [{"system": "HL-60(TB) leukemia", "test": "NCI-60 one-dose screen, 48 h (100 = growth as untreated, 0 = no growth, -100 = all killed)", "details": "10 µM unless noted", "values": [{"smiles": "CCOC(=O)c1cocc1C(=O)O", "growth": "80.9%"}, {"smiles": "O=C(/C=C/c1cccc(Nc2ccnc3cc(Cl)ccc23)c1)c1ccc(Cl)cc1", "growth": "47.6%"}, {"smiles": "COc1ccc(-c2nc(/C=C3\\C(=O)N(C)c4ccccc43)c3ccccn23)cc1", "growth": "41.1%"}, {"smiles": "Cc1ccc(C2=Nc3c(N)nc(N)nc3NC(c3cccc(Nc4ccnc5cc(C(F)(F)F)ccc45)c3)C2)cc1", "note": "(stereo unspecified)", "growth": "-11.3% (active)"}, {"smiles": "CC[C@H](Nc1nc(C)nc(N)c1C#N)c1nc2cccc(NCc3ccc(C(=O)NO)cc3)c2c(=O)n1-c1ccccc1", "growth": "-30.5% (active)"}, {"smiles": "CCOC(=O)C(C#N)C1CCCCC1", "note": "(stereo unspecified)", "growth": "67.5%"}, {"smiles": "COc1ccc2nc3ccccc3c(NCc3ccc(F)cc3)c2c1", "growth": "-34.6% (active)"}, {"smiles": "O=C(NNC(=S)Nc1ccccc1)c1cc2ccc1CCc1ccc(cc1)CC2", "growth": "77.1%"}, {"smiles": "C1=C2CCCC3=Cc4ccccc4OC23Oc2ccccc21", "growth": "8.47% (active)"}, {"smiles": "Fc1ccc(-c2nnc(/C=C/c3cn(-c4ccccc4)nc3-c3ccccc3)o2)cc1", "growth": "94.2%"}, {"smiles": "c1ccc(CC(NCCNC(Cc2ccccc2)c2ccccc2)c2ccccc2)cc1", "note": "(stereo unspecified)", "growth": "-0.655% (active)"}, {"smiles": "COc1cc2cc(c1Cl)N(C)C(=O)C[C@H](OC(=O)[C@H](C)N(C)C(C)=O)[C@]1(C)O[C@H]1[C@H](C)[C@@H]1C[C@@](O)(NC(=O)O1)[C@H](OC)C=C/C=C(\\C)C2", "growth": "-25.6% (active)"}, {"smiles": "Cn1c2c(c3ccc(Cl)c(Cl)c31)C(C#N)C1(CCNCC1)NC2=O", "note": "(stereo unspecified)", "growth": "4.92% (active)"}, {"smiles": "COc1cc2c(c(O)c1Br)C(=O)c1c(O)cc(C[C@H](C)O)cc1[C@H]2[C@H]1c2cc(C[C@H](C)O)cc(O)c2C(=O)c2c1cc(OC)c(Br)c2O", "growth": "-28% (active)"}, {"smiles": "COc1ccc(-c2cc(-c3ccc(Cl)cc3)nc(SCCCC(=O)NO)n2)cc1", "growth": "-22.9% (active)"}, {"smiles": "CC(=O)OCC1O[C@@H](OC(C)=O)[C@@H](NC(=O)NS(=O)(=O)c2ccccc2)C(OC(C)=O)[C@@H]1OC(C)=O", "note": "(stereo partly specified)", "growth": "95.7%"}, {"smiles": "COc1ccc(/C=C/c2nc(N3CCOCC3)c3nc(Cl)c(Cl)cc3n2)cc1OC", "growth": "91.9%"}, {"smiles": "c1cnc2n[nH]c(Nc3ncnc4c3sc3ncccc34)c2c1", "growth": "96.8%"}, {"smiles": "O=C1NCC(c2cc3ccccc3[nH]c2=O)Nc2ccccc21", "note": "(stereo unspecified)", "growth": "95.7%"}, {"smiles": "COc1cc2c(=O)n(C3CCCCCC3)c3c4cc[nH]c4ncc3c2cc1OC", "growth": "74.1%"}, {"smiles": "CCOC(=O)C1=C(C)NC(SCc2nnc(-c3ccc(Cl)cc3)o2)=NC1c1ccc(Br)cc1", "note": "(stereo unspecified)", "growth": "22.5%"}, {"smiles": "CN1CCN(C(=O)c2ccc(NC(=O)c3cc4c(nn3)NCCN4Cc3cc(Cl)ccc3Cl)cc2)CC1", "growth": "43%"}, {"smiles": "CC1(C)c2[nH]c3ccccc3c2C[C@]2(C)[C@H]3C(=O)C=C4[C@@H]5C[C@@](C)(C(N)=O)CC[C@]5(C)CC[C@@]4(C)[C@]3(C)CC[C@@H]12", "growth": "59.9%"}, {"smiles": "C[C@]12CCc3c(ccc4cc(O)ccc34)[C@@H]1CC[C@H]2O", "growth": "86.7%"}, {"smiles": "COc1cc(-c2cc(/C=C3\\C(=O)Nc4ccc(Cl)cc43)[nH]n2)cc(OC)c1OC", "growth": "-26% (active)"}, {"smiles": "N#C/C(=C\\c1ccc(Br)cc1)n1nnc2cc(F)c(F)cc21", "growth": "-16.2% (active)"}, {"smiles": "CCOC(=O)N[C@H]1CCc2cc(OC)c(OC)c(OC)c2-c2ccc(SC)c(=O)cc21", "growth": "-28.9% (active)"}, {"smiles": "COc1ccc2c(c1)c(/C(O)=C1\\COC(=O)C1=O)cn2Cc1ccc(F)cc1", "growth": "85.6%"}, {"smiles": "CCN(CC)CCSc1c2ccc(Cl)cc2nc2ccc(OC)cc12", "growth": "68.8%"}, {"smiles": "COc1ccc(S(=O)(=O)NCCNc2nccc(-c3c(-c4cccc([N+](=O)[O-])c4)nc4sccn34)n2)cc1", "growth": "110%"}, {"smiles": "COc1ccc(C(=O)COc2cccc(/C=C3\\COc4ccc5ccccc5c4C3=O)c2)cc1", "growth": "72.1%"}, {"smiles": "COc1cccc(N=CNc2cccc(OC)c2)c1", "growth": "96.7%"}, {"smiles": "Cc1cc(C)c2c(NC(=O)Nc3ccc(Cl)c(Cl)c3)n[nH]c2n1", "growth": "96.9%"}, {"smiles": "CN(C)C(=S)N/N=C\\C=N/NC(=S)N(C)C", "growth": "-23% (active)"}, {"smiles": "CC/C(=C(/c1ccc(Cl)cc1)c1ccc(OCCN2CCCC2)cc1)c1ccccc1", "growth": "17.4%"}, {"smiles": "C=CC(=O)N1CCC[C@@H](n2nc(-c3ccc(Oc4ccccc4)cc3)c3c(N)ncnc32)C1", "growth": "82.5%"}]}]}
